“And” between values parts separate entries of the source, which are not always exact repeats. Equal entries are not always repeated. ± gives the standard deviation of the averaged measurements.
Key:
DLD1 [1] = assay: cell viability (CellTiter-Glo) relative to plate median (fraction of plate median); higher = more viable cells; conditions: 5 µM; treatment time 24 h; reporter: 7TFP
Method in brief: (§1)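 Colorectal cancer cell lines stably transduced with lentiviral TCF/Wnt firefly luciferase reporters (7TFP or TCF4/Wnt) were seeded in 384-well plates. 24 h later they received library compounds at a final 5 µM for 24 h. Parallel plates were read for firefly luciferase or CellTiterGlo luminescence on a Tecan F500 reader. Each well's signal was normalised to the plate median (webcellHTS2, additive, no log transformation), and the mean of two independent replicates is reported.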

HCT116 = assay: as above; conditions: 5 µM; treatment time 24 h; reporter: TCF4/Wnt
Method in brief: as §1

SW480 [2] = assay: as above; conditions: 5 µM; treatment time 24 h; reporter: 7TFP
Method in brief: as §1

DLD1 [3] = assay: TCF/Wnt firefly luciferase reporter signal relative to plate median (fraction of plate median); higher = higher Wnt reporter signal; conditions: 5 µM; treatment time 24 h; reporter: 7TFP
Method in brief: as §1

SW480 [4] = assay: as above; conditions: 5 µM; treatment time 24 h; reporter: 7TFP
Method in brief: as §1

Structure (SMILES) | cell viability (DLD1 [1]) | cell viability (HCT116) | cell viability (SW480 [2]) | TCF/Wnt firefly luciferase reporter signal (DLD1 [3]) | TCF/Wnt firefly luciferase reporter signal (SW480 [4])
CCC1=C[C@@H]2CN(C1)Cc1c([nH]c3ccccc13)[C@@](C(=O)OC)(c1cc3c(cc1OC)N(C)[C@H]1[C@@](O)(C(=O)OC)[C@H](OC(C)=O)[C@]4(CC)C=CCN5CC[C@]31[C@@H]54)C2 | 1 ± 0.11 | 0.544 ± 0.17 | 1.12 ± 0.11 | 0.911 ± 0.13 | 0.892 ± 0.12
O=c1cc(-c2cc(O)c(O)c(O)c2)oc2cc(O)cc(O)c12 | 1.02 ± 0.014 | 1.06 ± 0.057 | 0.943 ± 0.031 | 1 ± 0.057 | 0.952 ± 0.059
COc1cnc(NS(=O)(=O)c2ccc(N)cc2)nc1 | 0.973 ± 0.0057 | 1.04 ± 0.035 | 1.03 ± 0.035 | 1.04 ± 0.22 | 0.892 ± 0.055
CC(=O)O[C@@H]1CC(=O)[C@@]2(C)C(CC(=O)[C@]3(C)C2CC[C@@]2(C)[C@H](c4ccoc4)OC(=O)C4OC423)C1(C)C (stereo not given in full) | 1.025 ± 0.0071 | 1.025 ± 0.0071 | 0.981 ± 0.0057 | 0.986 ± 0.12 | 1.05 ± 0.098
Cc1ccc(Cl)c(Nc2ccccc2C(=O)O)c1Cl | 1.04 ± 0.067 | 1.06 ± 0.086 | 1 ± 0.052 | 1.04 ± 0.021 | 1.05 ± 0.064
C/C=C/C=C/c1cc2cc3c(c(O)c2c(=O)[nH]1)C1(CC3)C(O)=c2c(=O)c3c(=O)cc(OC)c(=O)c=3c(=O)c2=C1O (stereo not given) [Fredericamycin] | 1.03 ± 0.042 | 0.934 ± 0.022 | 1.04 ± 0.076 | 1.06 ± 0.21 | 0.981 ± 0.084
C[C@H](N)CO | 0.911 ± 0.034 | 0.902 ± 0.047 | 0.93 ± 0.035 | 0.908 ± 0.058 | 1.12 ± 0.092
C[C@@H]1CC[C@H]2[C@](C)(CO)[C@@H](O)CC[C@]2(C)[C@@]12CC[C@@](CO)(CCO)O2 | 0.994 ± 0.052 | 1.02 ± 0.049 | 0.9945 ± 0.0078 | 1.01 ± 0.043 | 1.02 ± 0.014
O=C(Oc1cccc2cccnc12)c1ccccc1 | 0.999 ± 0.044 | 0.891 ± 0.029 | 1.03 ± 0.035 | 0.856 ± 0.071 | 0.871 ± 0.025
O=C(O)CCCCCCCC(=O)O | 1.01 ± 0.014 | 1.11 ± 0.11 | 1.09 ± 0.021 | 1.16 ± 0.13 | 1.01 ± 0.084
CC(C)=CCc1c2c(c3occ(-c4ccc(O)cc4)c(=O)c3c1O)C=CC(C)(C)O2 | 0.955 ± 0.093 | 0.98 ± 0.028 | 0.99 ± 0.015 | 1.1 ± 0.099 | 0.914 ± 0.099
Nc1ccc(/N=N/c2ccccc2)c(N)n1 | 1.1 ± 0.2 | 1.07 ± 0.035 | 1.1 ± 0.035 | 1.285 ± 0.0071 | 1.3 ± 0.028
CC(=O)O[C@H]1C[C@@H](OC(C)=O)C(C)(C)C2CC(=O)[C@]3(C)C(CC[C@@]4(C)[C@H](C(=O)O)OC(=O)C5OC543)[C@]21C (stereo not given in full) | 0.985 ± 0.093 | 0.922 ± 0.028 | 1.01 ± 0.032 | 0.826 ± 0.027 | 0.95 ± 0.21
O=c1cc(-c2ccccc2)oc2cc(O)c(O)cc12 | 1.04 ± 0.14 | 0.986 ± 0.063 | 1.03 ± 0.042 | 0.801 ± 0.064 | 1 ± 0.12
C/C1=C2/[N-][C@H]([C@H](CC(N)=O)[C@@]2(C)CCC(=O)NC[C@@H](C)OP(=O)([O-])O[C@H]2[C@@H](O)[C@@H](n3cnc4cc(C)c(C)cc43)O[C@@H]2CO)[C@]2(C)N=C(/C(C)=C3N=C(/C=C4N=C1[C@@H](CCC(N)=O)C\4(C)C)[C@@H](CCC(N)=O)[C@]\3(C)CC(N)=O)[C@@H](CCC(N)=O)[C@]2(C)CC(N)=O.[CH2-][C@H]1O[C@H](n2cnc3c(N)ncnc32)[C@@H](O)[C@H]1O.[Co+3] | 0.933 ± 0.021 | 0.964 ± 0.18 | 0.998 ± 0.045 | 0.968 ± 0.13 | 0.971 ± 0.2
COc1cc2c(cc1OC)Cc1cc(OC)c(OC)cc1Cc1cc(OC)c(OC)cc1C2 | 1.02 ± 0.055 | 0.97 ± 0.16 | 1.02 ± 0.033 | 1.1 ± 0.15 | 0.865 ± 0.045
O=C(COc1ccc(Cl)cc1)N1CCN(Cc2ccc3c(c2)OCO3)CC1 | 0.9755 ± 0.0064 | 0.893 ± 0.03 | 1.035 ± 0.0071 | 0.865 ± 0.18 | 0.921 ± 0.018
O=C1C(O)=C(O)C(=O)C(O)=C1O | 0.96 ± 0.03 | 0.997 ± 0.1 | 0.944 ± 0.015 | 0.829 ± 0.011 | 0.822 ± 0.056
O=C(O)CCC(=O)Nc1ccc(S(=O)(=O)Nc2nccs2)cc1 | 0.9765 ± 0.0064 | 1.02 ± 0.028 | 1.04 ± 0.035 | 0.935 ± 0.12 | 1.03 ± 0.028
COc1cc(OC)c2c(=O)c(-c3ccccc3)coc2c1 | 0.989 ± 0.0028 | 1.04 ± 0.12 | 1.025 ± 0.0071 | 1.09 ± 0.064 | 1.1 ± 0.05
COc1ccc(C2CC(=O)c3ccc(OC)cc3O2)cc1 (stereo not given) | 0.994 ± 0.11 | 1.08 ± 0.021 | 1.05 ± 0.05 | 1.05 ± 0.12 | 0.901 ± 0.021
COC(=O)C1=C(C)NC(C)=C(C(=O)OCCN(C)Cc2ccccc2)C1c1cccc([N+](=O)[O-])c1 (stereo not given) | 0.914 ± 0.074 | 1.02 ± 0.1 | 0.98 ± 0.042 | 0.941 ± 0.13 | 0.951 ± 0.065
CC1(C)CC[C@]2(C(=O)O)[C@H](O)C[C@]3(C)C(=CC[C@@H]4[C@@]5(C)CC[C@H](O)C(C)(C)[C@@H]5CC[C@]43C)[C@H]2C1 | 0.9085 ± 0.0035 | 0.94 ± 0.16 | 0.9525 ± 0.0092 | 0.919 ± 0.033 | 0.999 ± 0.016
O=C(Oc1cc(O)cc2c1C[C@@H](OC(=O)c1cc(O)c(O)c(O)c1)[C@@H](c1cc(O)c(O)c(O)c1)O2)c1cc(O)c(O)c(O)c1 | 1.06 ± 0.028 | 1.1 ± 0.12 | 1.04 ± 0.021 | 0.89 ± 0.0071 | 0.951 ± 0.048
CC(c1cc2ccccc2s1)N(O)C(N)=O (stereo not given) | 1.03 ± 0.067 | 1.02 ± 0.057 | 1.05 ± 0.035 | 1.13 ± 0.014 | 0.946 ± 0.074
CN(C)CC[C@@H](c1ccc(Cl)cc1)c1ccccn1 | 1.01 and 0.901 | 0.96 and 1.04 | 0.968 and 1.01 | 0.862 and 1.08 | 0.778 and 1.05
CN(C)[C@@H]1C(O)=C(C(=O)NCN2CCCC2)C(=O)[C@@]2(O)C(O)=C3C(=O)c4c(O)cccc4[C@@](C)(O)[C@H]3C[C@@H]12 | 1.08 ± 0.13 | 1.06 | 1.02 ± 0.014 | 0.858 ± 0.067 | 1.04
COc1c(N2CCNC(C)C2)c(F)cc2c(=O)c(C(=O)O)cn(C3CC3)c12 (stereo not given) | 0.925 ± 0.18 | 0.911 ± 0.082 | 0.966 ± 0.048 | 0.933 ± 0.081 | 0.906 ± 0.041

From the supplement of paper PMC6522484
